Results on 28 compounds are retold here after PubChem BioAssay (NCATS).

Values without a mark were called inactive. For part of these data: Entries with a potency or affinity are not part of this list. Calls of active or inactive are those of the source. No rule for the calls is given here.

By AC50 is commonly meant the midpoint of the concentration-response curve, whichever way the signal moves.

The conditions of assay [1]: Ebola virus entry assay, green fluorescence channel.
For assay [2] the following is noted: Ebola virus entry assay, blue channel fluorescence.
For assay [3] the following is noted: Ebola virus entry assay, ratio channel.
The conditions of assay [4]: Ebola virus entry assay, green channel fluorescence.
The conditions of assay [5]: Ebola virus entry assay, reporter ratio channel; Channel type: primary.
The conditions of assay [6]: Ebola virus entry assay, blue channel (ratio component).
For efficacy in this document: 0% is about no effect.

Turning to `CCCCCC(N)=O`, the efficacy in assay [1] was 10.6%. In addition, the outcome in assay [2], in assay [3], in assay [4], in assay [5] and in assay [6] was inactive.
With `CCCCCCCCCCCCCCCCCCOCC(O)CO` (stereo not drawn), the efficacy in assay [1] was -25.1%. Besides, the result in assay [2], in assay [3], in assay [4], in assay [5] and in assay [6] was inactive.
On to `CC(C)C(=O)Nc1cccc(C2CN3CCSC3=N2)c1` (stereo not drawn), for which the efficacy in assay [1] was -12.5%. Moreover, the compound was classed as inactive in assay [2], in assay [3], in assay [4], in assay [5] and in assay [6].
Regarding `CC[N+](CC)(CC(=O)Nc1c(C)cccc1C)Cc1ccccc1`, in assay [1], the efficacy was -14.7%. Also, the compound was called inactive in assay [2], in assay [3], in assay [4], in assay [5] and in assay [6].
As for `CC(=O)OCC(=O)NCCCOc1cccc(CN2CCCCC2)c1`, the efficacy in assay [1] is -11.5%. The call in assay [2], in assay [3], in assay [4], in assay [5] and in assay [6] was inactive.
`CC(C(=O)O)c1ccc2c(c1)Cc1cccnc1O2` (stereo not drawn): the efficacy in assay [1] is -16.5%. Besides, the outcome in assay [2], in assay [3], in assay [4], in assay [5] and in assay [6] was inactive.
For the compound `CC(=O)Oc1c(C)c(C)c2c(c1C)CC[C@@](C)(CCC[C@H](C)CCC[C@H](C)CCCC(C)C)O2`, the efficacy in assay [1] is -9.77%. The call in assay [2], in assay [3], in assay [4], in assay [5] and in assay [6] was inactive.
Take `O=C(CCCCCCCCC#CI)Oc1ccccc1`: the efficacy in assay [1] was -20.5%. In addition, the call in assay [2], in assay [3], in assay [4], in assay [5] and in assay [6] was inactive.
For `CCCN(CCC)C(=O)C(CCC(=O)O)NC(=O)c1ccccc1` (stereo not drawn), the efficacy in assay [1] was 17.5%. The compound was classed as inactive in assay [2], in assay [3], in assay [4], in assay [5] and in assay [6].
Take `CCOC(=O)CN1CCCC1=O`: in assay [1], the efficacy was 24%. The compound was classed as inactive in assay [2], in assay [3], in assay [4], in assay [5] and in assay [6].
`CN(C)CCC(c1ccccc1)c1ccccn1` (stereo not drawn): the efficacy in assay [1] is 12.6%. Moreover, the compound was called inactive in assay [2], in assay [3], in assay [4], in assay [5] and in assay [6].
As to `C=CCCCCCCCCC(=O)O`, the efficacy in assay [1] is -13.8%. For the same compound, the compound was classed as inactive in assay [2], in assay [3], in assay [4], in assay [5] and in assay [6].
On to `O=[N+]([O-])c1nccn1CO[C@@H](CO)[C@H](O)CO`, for which the efficacy in assay [1] is -11.8%. Further, the compound was called inactive in assay [2], in assay [3], in assay [4], in assay [5] and in assay [6].
For the compound `CC(C)NC(=O)c1ccc(C=O)cc1`, the efficacy in assay [1] is 10.7%. Also, the outcome in assay [2], in assay [3], in assay [4], in assay [5] and in assay [6] was inactive.
Take `Brc1c(NC2=NCCN2)ccc2nccnc12`: the efficacy in assay [1] was -28.5%. In addition, the result in assay [2], in assay [3], in assay [4], in assay [5] and in assay [6] was inactive.
Consider `NC1=NCC2c3ccccc3Cc3ccccc3N12` (stereo not drawn), for which the efficacy in assay [1] is 22.9%. The call in assay [2], in assay [3], in assay [4], in assay [5] and in assay [6] was inactive.
Take `C[C@@]12CCC[C@H]1[C@@H]1CC[C@H]3C[C@@H](O)CC[C@]3(C)[C@H]1CC2`: the efficacy in assay [1] is -12.6%. Moreover, the compound was called inactive in assay [2], in assay [3], in assay [4], in assay [5] and in assay [6].
With `OC[C@H]1O[C@@H](O[C@@H]2[C@@H](CO)O[C@](O)(CO)[C@H]2O)[C@H](O)[C@@H](O)[C@H]1O`, the efficacy in assay [1] was -16.4%. The compound was classed as inactive in assay [2], in assay [3], in assay [4], in assay [5] and in assay [6].
As for `Oc1ccc(C(O)CNCCCCCCNCC(O)c2ccc(O)c(O)c2)cc1O` (stereo not drawn), in assay [1], the efficacy is 16%. The compound was called inactive in assay [2], in assay [3], in assay [4] and in assay [6]. Moreover, in assay [5], the concentration at half-maximal activity (AC50) was 44.7 µM (active).
In the case of `CCOC(=O)C(=O)CCc1ccccc1`, in assay [1], the efficacy is -17.5%. The result in assay [2], in assay [3], in assay [4], in assay [5] and in assay [6] was inactive.
Turning to `O=C(O)CCNC(=O)c1ccccc1`, in assay [1], the efficacy is -15.3%. Also, the call in assay [2], in assay [3], in assay [4], in assay [5] and in assay [6] was inactive.
Regarding `COc1cc(O)c(C(=O)c2ccccc2)cc1S(=O)(=O)O`, the efficacy in assay [1] was 11.7%. Also, the compound was classed as inactive in assay [2], in assay [3], in assay [4], in assay [5] and in assay [6].
Regarding `O=C(O)C1CCC1`, the efficacy in assay [1] is -19%. The call in assay [2], in assay [3], in assay [4], in assay [5] and in assay [6] was inactive.
In the case of `Cc1ccc(O)c(-n2nc3ccccc3n2)c1`, the efficacy in assay [1] was 21%. Also, the outcome in assay [2], in assay [3], in assay [4], in assay [5] and in assay [6] was inactive.
With `c1ccc2[nH]c(-c3cscn3)nc2c1`, the efficacy in assay [1] was -29.7%. In addition, the call in assay [2], in assay [3], in assay [4], in assay [5] and in assay [6] was inactive.
Take `COc1ccc(OC(=O)N(CC(=O)O)Cc2ccc(OCCc3nc(-c4ccccc4)oc3C)cc2)cc1`: in assay [1], the efficacy was -17%. Moreover, the call in assay [2], in assay [3], in assay [4], in assay [5] and in assay [6] was inactive.
`CC(=O)OCC(=O)Nc1cc(C#N)cc(NC(=O)COC(C)=O)c1Cl`: the efficacy in assay [1] is 24.6%. Moreover, the compound was classed as inactive in assay [2], in assay [3], in assay [4], in assay [5] and in assay [6].
In the case of `O=C(O)CP(=O)(O)O`, in assay [1], the efficacy is -15.3%. Further, the call in assay [2], in assay [3], in assay [4], in assay [5] and in assay [6] was inactive.
